# Test results published in the supplement of paper PMC13380429.
# Test system: Vero E6 infected with SARS-CoV-2
# Experiment: morphology score (similarity to uninfected cells); higher = more like uninfected cells
# Conditions: 24 h
row,Compound,morphology score
1,CC(=O)NCCc1c(Cc2ccccc2)[nH]c2ccccc12 [luzindole] (10 µM),0.0073
2,CC(C)(C)Sc1c(CC(C)(C)C(=O)O)n(Cc2ccc(Cl)cc2)c2ccc(OCc3ccc4ccccc4n3)cc12 [quiflapon] (10 µM),-0.04
3,OCc1c[nH]c2ccccc12 [indole-3-carbinol] (10 µM),0.0621
4,CN(C)C(=O)c1ccc(S(=O)(=O)c2ccc(NC(=O)[C@@](C)(O)C(F)(F)F)c(Cl)c2)cc1 (10 µM),0.28
5,CCN(C(=O)c1c(O)c2c(Cl)cccc2n(C)c1=O)c1ccccc1 [laquinimod] (10 µM),0.168
6,CC(C)OC(=O)[C@H](C)N[P@](=O)(CO[C@H](C)Cn1cnc2c(N)ncnc21)Oc1ccccc1 [tenofovir-alafenamide] (10 µM),-0.0883
7,C[N+]12CCCCC1CCC(=C(c1cccs1)c1cccs1)C2 (stereo not drawn) [tiquizium] (10 µM),0.138
8,COC(=O)C[C@](O)(CCCC(C)(C)O)C(=O)O[C@@H]1C(OC)=C[C@]23CCCN2CCc2cc4c(cc2[C@H]13)OCO4 [homoharringtonine] (10 µM),0.837
9,CCCCCCCCCCCCCCCCOP(=O)([O-])OCC[N+](C)(C)C [miltefosine] (0.833333 µM),0.182
10,CNC1CCCN(c2c(F)cc3c(=O)c(C(=O)O)cn(C4CC4)c3c2OC)C1 (stereo not drawn) [balofloxacin] (10 µM),-0.103
11,O=C(O)C1(C(=O)O)CCC1.[NH2-].[NH2-].[Pt+2] [carboplatin] (10 µM),-0.0106
12,CCOCc1cc(OC)c(-c2ccc(C[C@H](NC(=O)c3c(F)cccc3F)C(=O)O)cc2)c(OC)c1 [firategrast] (10 µM),-0.05
13,O=P(O)(O)CN(CCN(CP(=O)(O)O)CP(=O)(O)O)CP(=O)(O)O (10 µM),0.137
14,CCCCCCOC(=O)NC(=N)c1ccc(NCc2nc3cc(C(=O)N(CCC(=O)OCC)c4ccccn4)ccc3n2C)cc1 [dabigatran-etexilate] (10 µM),0.027
15,C[C@@H](N)[C@H]1CC[C@H](C(=O)Nc2ccncc2)CC1 (10 µM),0.243
16,CCOCOC[C@H](C[C@H](C)C(=O)NO)NC(=O)c1ccc(Oc2ccccc2)cc1 (10 µM),0.131
17,CN(C)CCC(c1ccc(Br)cc1)c1ccccn1 (stereo not drawn) [brompheniramine] (10 µM),-0.0213
18,COc1ccc(-c2cc(=O)c3c(O)cc(O[C@@H]4O[C@H](CO[C@@H]5O[C@@H](C)[C@H](O)[C@@H](O)[C@H]5O)[C@@H](O)[C@H](O)[C@H]4O)cc3o2)cc1O [diosmin] (10 µM),-0.119
19,CN(C)NC(=O)CCC(=O)O [daminozide] (10 µM),0.0765
20,CO[C@]12C[C@@H](COC(=O)c3cncc(Br)c3)CN(C)[C@@H]1Cc1cn(C)c3cccc2c13 [nicergoline] (10 µM),0.275
21,COc1cccc2c1C(=O)c1c(O)c3c(c(O)c1C2=O)C[C@@](O)(C(=O)CO)C[C@@H]3O[C@H]1C[C@H](N2CCO[C@H](OC)C2)[C@H](O)[C@H](C)O1 [nemorubicin] (0.833333 µM),0.0228
22,c1ccc2c(CCNc3ccc(Nc4ccncc4)cc3)c[nH]c2c1 [serdemetan] (10 µM),0.933
23,COc1nccc(-c2c(-c3ccc(F)cc3)ncn2C2CCNCC2)n1 (10 µM),-0.0202
24,CC(C)(Oc1ccc(C2CC2(Cl)Cl)cc1)C(=O)O (stereo not drawn) [ciprofibrate] (10 µM),-0.0908
25,Oc1cccc(Nc2ncc(F)c(Nc3cccc(O)c3)n2)c1 (0.833333 µM),0.183
26,CN[C@@H]1[C@H](O[C@H]2[C@H](O[C@H]3[C@H](O)[C@@H](O)[C@H](NC(=N)N)[C@@H](O)[C@@H]3NC(=N)N)O[C@@H](C)[C@]2(O)CO)O[C@@H](CO)[C@H](O)[C@H]1O [dihydrostreptomycin] (10 µM),-0.0119
27,CC(C)COC(=O)c1ccc(N)cc1 [isobutamben] (10 µM),0.0167
28,O=C(Nc1ccccc1)N1CCC(Cc2cnc3ccccc3c2)CC1 (10 µM),-0.147
